About 79,000 compounds went through this panel and 15% of them were active in at least one assay; those are over-represented in the sample as a whole. Activity calls are given as the source filed them. Cut-off read from the data, not from the text of the source: active = growth inhibition above about 70%; inactive = the rest.

The nature of the first test: NCI Yeast Anticancer Drug Screen. Data for the bub3 strain (AID 167). The settings on record: S. cerevisiae bub3 mutant strain, at 50.0 µM, stronger effect = higher value. In a few lines: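 In this screen, a yeast mutant lacking normal mitotic checkpoint function is challenged with compound. Relative growth versus vehicle gives the inhibition value.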
For the compound `Cc1cccc(NC(=O)CCc2ccc(Cl)cc2)n1`, the growth inhibition was 9.9% (inactive).

In the case of `O=C(NNc1nc(-c2ccccc2)cs1)C(F)(F)F`, the growth inhibition is 85.7% (active).

For `COc1ccc(C(=O)C(c2ccc(OC)cc2)C2(O)C(=O)Nc3c(Cl)cc(Cl)cc32)cc1` (stereo not drawn), the growth inhibition was 90.7% (active).

For the compound `CC(=O)NNc1nc(C)c(C(=O)NNC(=O)C(=O)Nc2ccc(Cl)c([N+](=O)[O-])c2)s1`, the growth inhibition was 55.9% (inactive).

With `COc1ccc(Cc2cncc3c(O)c(OC)ccc23)cc1O`, the growth inhibition is 86.4% (active).

In the case of `Nc1ccccc1N=Nc1c(S(=O)(=O)O)cc2cc(S(=O)(=O)O)cc(O)c2c1O`, the growth inhibition was -33.5% (inactive).

`CCN(CC)c1c(C(=O)/C=C/c2ccc(OC)cc2)c(-c2ccccc2)nn(C)c1=O`: the growth inhibition is 71.3% (active).

On to `O=C(O)/C=C/c1ccc(Cl)c(Cl)c1`, for which the growth inhibition is 86.8% (active).

As to `CCC12C=CCN3CC[C@@]4(c5cc([C@@]6(C(=O)OC)C[C@@H]7CN(CCc8c6[nH]c6ccccc86)C[C@](O)(CC)C7)c(OC)cc5N(C)[C@H]4[C@@](O)(C(=O)OC)[C@@H]1OC(=O)CCCCCCCCCCCN1C(=O)C=CC1=O)[C@H]32` (stereo partly drawn), the growth inhibition is 91% (active).

For `Cc1cc(C)c(Cc2cc(C(C)(C)C)cc(C)c2O)cc1Cc1cc(C(C)(C)C)cc(C)c1O`, the growth inhibition is 49.9% (inactive).

Take `COC(=O)C(=O)/C=C(/O)c1ccc(OC)cc1`: the growth inhibition was 9.85% (inactive).

As for `Oc1ccc2c(c1)OCC1c3ccccc3OC21` (stereo not drawn), the growth inhibition was 75% (active).

With `Cc1cc(N2C(=O)CCSC2=S)c([N+](=O)[O-])cc1C`, the growth inhibition was 99.5% (active).

Regarding `CCCCCCC(C)S(=O)(=O)c1ccc(C)cc1` (stereo not drawn), the growth inhibition was 17.1% (inactive).

Turning to `S=c1sc2c(s1)SCCOCCOCCOCCS2`, the growth inhibition was 22.2% (inactive).

For `N#Cc1cn(-c2c3ccccc3nc3ccccc23)c(=O)[nH]c1=O`, the growth inhibition is 21.8% (inactive).

Consider `O=C1C=C(c2ccccc2)O/C1=C\C(=O)c1ccc(Cl)cc1`, for which the growth inhibition was 88% (active).

For the compound `O=c1[nH]c2cc(Cl)ccc2nc1/C=C(\O)c1ccc(N2CCN(c3ccc(/C(O)=C/c4nc5ccc(Cl)cc5[nH]c4=O)cc3)CC2)cc1`, the growth inhibition is 94.5% (active).

Regarding `O=C1Oc2ccccc2C(=O)/C1=C/N1C(=O)/C(=C/c2ccccc2)NC1=S`, the growth inhibition was 53.5% (inactive).

In the case of `CN(C)/C=C(\C(=O)c1ccccc1)n1nc(-c2ccccc2)cc1-c1ccccc1`, the growth inhibition is 74% (active).

As to `O=C1C(=O)c2ccccc2C(O)=C1Sc1ccccc1`, the growth inhibition is 93.7% (active).

With `O=C(c1c(F)c(F)c(F)c(F)c1F)n1c(=S)n(C(=O)c2c(F)c(F)c(F)c(F)c2F)c2ccccc21`, the growth inhibition is 49.1% (inactive).

For the compound `CCCCNCCC1(c2ccccc2)C(=O)Oc2ccccc21` (stereo not drawn), the growth inhibition was -9.45% (inactive).

With `COc1cc(/C=C/c2cc[n+](C)cc2)ccc1O`, the growth inhibition is 0.85% (inactive).

Turning to `c1ccc(-c2ccc(-c3ccc(C4=NCCN4)cc3)o2)cc1`, the growth inhibition was 95.8% (active).

In the case of `CCCCCCCCCCCCCCNC(=O)C[N+](C)(C)Cc1ccccc1`, the growth inhibition was 99.4% (active).

As to `NC(CSSCC(N)C(=O)Nc1ccc2ccccc2c1)C(=O)Nc1ccc2ccccc2c1` (stereo not drawn), the growth inhibition was 89.5% (active).

For the compound `O=C(OCc1ccccc1)C(O)c1ccccc1` (stereo not drawn), the growth inhibition is 18.4% (inactive).

Turning to `CC(=O)CC1(O)C(=O)Nc2ccc(Br)cc21` (stereo not drawn), the growth inhibition is 0.8% (inactive).

On to `S=C(S)NCCN1CCNCC1`, for which the growth inhibition is -40.6% (inactive).

In the case of `CCCCCCCC(=O)N1CCCCC1CC` (stereo not drawn), the growth inhibition is -9.4% (inactive).

For `O=C1CCCC1C(=O)OC1CCCC1` (stereo not drawn), the growth inhibition was -19.3% (inactive).

For the compound `CCN1CCC(O)(/C=C/c2cccc(C)c2)C(C(=O)/C=C/c2cccc(C)c2)C1` (stereo not drawn), the growth inhibition is 88.2% (active).

Turning to `O=C(SCCCc1ccccc1)c1cc([N+](=O)[O-])cc([N+](=O)[O-])c1`, the growth inhibition was 66% (inactive).

On to `O=C1C(=O)C2CC3(CC1N2Cc1ccccc1)OCCO3`, for which the growth inhibition was 86.5% (active).

Regarding `CNc1cc(SC)nc(N)n1`, the growth inhibition was 75.4% (active).

For `Clc1ccc(Cl)c(SCCCN2CCNCC2)c1`, the growth inhibition is 82.4% (active).

In the case of `CC(C)C(Cl)CC/C(CBr)=C(\Cl)CCl` (stereo not drawn), the growth inhibition is 92.3% (active).

As to `O=C(O)CNc1ccc2c(c1)Cc1cc(Br)ccc1-2`, the growth inhibition is 96.5% (active).

Another test can be described thus: NCI Yeast Anticancer Drug Screen. Data for the mlh1 rad18 strain (AID 175). The note with it: S. cerevisiae mlh1 rad18 strain growth inhibition; at 5.0 µM (retest, dose inferred, filed as 0.5); stronger effect = higher value. In a few lines:
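Yeast w/ defined DNA-repair lesions; compound exposure; growth vs vehicle controls → % inhibition.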
On to `Cc1cccc(NC(=O)CCc2ccc(Cl)cc2)n1`, for which the growth inhibition is 8% (inactive).

For `O=C(NNc1nc(-c2ccccc2)cs1)C(F)(F)F`, the growth inhibition is 93% (active).

On to `COc1ccc(C(=O)C(c2ccc(OC)cc2)C2(O)C(=O)Nc3c(Cl)cc(Cl)cc32)cc1` (stereo not drawn), for which the growth inhibition was -18% (inactive).

Turning to `CC(=O)NNc1nc(C)c(C(=O)NNC(=O)C(=O)Nc2ccc(Cl)c([N+](=O)[O-])c2)s1`, the growth inhibition was 20% (inactive).

Turning to `COc1ccc(Cc2cncc3c(O)c(OC)ccc23)cc1O`, the growth inhibition is 6% (inactive).

Regarding `Nc1ccccc1N=Nc1c(S(=O)(=O)O)cc2cc(S(=O)(=O)O)cc(O)c2c1O`, the growth inhibition is 5% (inactive).

As to `CCN(CC)c1c(C(=O)/C=C/c2ccc(OC)cc2)c(-c2ccccc2)nn(C)c1=O`, the growth inhibition was 8% (inactive).

Take `O=C(O)/C=C/c1ccc(Cl)c(Cl)c1`: the growth inhibition is -17% (inactive).

`CCC12C=CCN3CC[C@@]4(c5cc([C@@]6(C(=O)OC)C[C@@H]7CN(CCc8c6[nH]c6ccccc86)C[C@](O)(CC)C7)c(OC)cc5N(C)[C@H]4[C@@](O)(C(=O)OC)[C@@H]1OC(=O)CCCCCCCCCCCN1C(=O)C=CC1=O)[C@H]32` (stereo partly drawn): the growth inhibition is 32% (inactive).

Consider `Cc1cc(C)c(Cc2cc(C(C)(C)C)cc(C)c2O)cc1Cc1cc(C(C)(C)C)cc(C)c1O`, for which the growth inhibition was 2% (inactive).

Consider `COC(=O)C(=O)/C=C(/O)c1ccc(OC)cc1`, for which the growth inhibition was -34% (inactive).

`Oc1ccc2c(c1)OCC1c3ccccc3OC21` (stereo not drawn): the growth inhibition is 50% (inactive).

For the compound `Cc1cc(N2C(=O)CCSC2=S)c([N+](=O)[O-])cc1C`, the growth inhibition is 65% (inactive).

For the compound `CCCCCCC(C)S(=O)(=O)c1ccc(C)cc1` (stereo not drawn), the growth inhibition is -3% (inactive).

For the compound `S=c1sc2c(s1)SCCOCCOCCOCCS2`, the growth inhibition is -15% (inactive).

For `N#Cc1cn(-c2c3ccccc3nc3ccccc23)c(=O)[nH]c1=O`, the growth inhibition was 14% (inactive).

`O=C1C=C(c2ccccc2)O/C1=C\C(=O)c1ccc(Cl)cc1`: the growth inhibition is 44% (inactive).

With `O=c1[nH]c2cc(Cl)ccc2nc1/C=C(\O)c1ccc(N2CCN(c3ccc(/C(O)=C/c4nc5ccc(Cl)cc5[nH]c4=O)cc3)CC2)cc1`, the growth inhibition is -25% (inactive).

Regarding `O=C1Oc2ccccc2C(=O)/C1=C/N1C(=O)/C(=C/c2ccccc2)NC1=S`, the growth inhibition is -33% (inactive).

As to `CN(C)/C=C(\C(=O)c1ccccc1)n1nc(-c2ccccc2)cc1-c1ccccc1`, the growth inhibition is 16% (inactive).

With `O=C1C(=O)c2ccccc2C(O)=C1Sc1ccccc1`, the growth inhibition was 34% (inactive).

Take `O=C(c1c(F)c(F)c(F)c(F)c1F)n1c(=S)n(C(=O)c2c(F)c(F)c(F)c(F)c2F)c2ccccc21`: the growth inhibition is 29% (inactive).

On to `CCCCNCCC1(c2ccccc2)C(=O)Oc2ccccc21` (stereo not drawn), for which the growth inhibition was -7% (inactive).

Consider `COc1cc(/C=C/c2cc[n+](C)cc2)ccc1O`, for which the growth inhibition is -8% (inactive).

Regarding `c1ccc(-c2ccc(-c3ccc(C4=NCCN4)cc3)o2)cc1`, the growth inhibition was 3% (inactive).

Regarding `CCCCCCCCCCCCCCNC(=O)C[N+](C)(C)Cc1ccccc1`, the growth inhibition is 99% (active).

As for `NC(CSSCC(N)C(=O)Nc1ccc2ccccc2c1)C(=O)Nc1ccc2ccccc2c1` (stereo not drawn), the growth inhibition is 68% (inactive).

For `O=C(OCc1ccccc1)C(O)c1ccccc1` (stereo not drawn), the growth inhibition is -1% (inactive).

In the case of `CC(=O)CC1(O)C(=O)Nc2ccc(Br)cc21` (stereo not drawn), the growth inhibition is -5% (inactive).

With `S=C(S)NCCN1CCNCC1`, the growth inhibition is -4% (inactive).

On to `CCCCCCCC(=O)N1CCCCC1CC` (stereo not drawn), for which the growth inhibition was -118% (inactive).

Regarding `O=C1CCCC1C(=O)OC1CCCC1` (stereo not drawn), the growth inhibition was 14% (inactive).

In the case of `CCN1CCC(O)(/C=C/c2cccc(C)c2)C(C(=O)/C=C/c2cccc(C)c2)C1` (stereo not drawn), the growth inhibition was 64% (inactive).

Regarding `O=C(SCCCc1ccccc1)c1cc([N+](=O)[O-])cc([N+](=O)[O-])c1`, the growth inhibition is 98% (active).

In the case of `O=C1C(=O)C2CC3(CC1N2Cc1ccccc1)OCCO3`, the growth inhibition was 34% (inactive).

On to `CNc1cc(SC)nc(N)n1`, for which the growth inhibition was 0% (inactive).

As for `Clc1ccc(Cl)c(SCCCN2CCNCC2)c1`, the growth inhibition was 23% (inactive).

Consider `CC(C)C(Cl)CC/C(CBr)=C(\Cl)CCl` (stereo not drawn), for which the growth inhibition is 28% (inactive).

Turning to `O=C(O)CNc1ccc2c(c1)Cc1cc(Br)ccc1-2`, the growth inhibition was 45% (inactive).
